From PubChem BioAssay (Tox21) come the findings set out here.

In assay [1] the target is Acetylcholinesterase (Homo sapiens) (UniProt P22303). Put plainly: Acetylcholinesterase (AChE) small molecule antagonists: colormetric cell-based qHTS assay (AID 1347395). Further: nearly all actives have a fitted effect of over 30% in size. Further: potency means the concentration at half of the fitted maximal effect. Summed up:
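Cells (SH-SY5Y, 2,000 per well) are seeded and left overnight at 37 C. Compound is added for 30 min, then DTNB and acetylthiocholine for a further 90 min at 37 C before absorbance-based thiocholine detection.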

Assay [2] has the same target. Put plainly: Acetylcholinesterase (AChE) small molecule antagonists: enzyme-based qHTS assay (AID 1347397). Further: nearly all actives have a fitted effect of over 55% in size. Further: potency means the concentration at half of the fitted maximal effect. The note with it: Potency: AChE enzyme activity inhibition; outcome: AChE enzyme activity inhibition. The method, boiled down:
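Recombinant human AChE (50 mU/mL) preincubated with compound 30 min at room temperature; acetylthiocholine plus DTNB then added, and thiocholine formation read colorimetrically after 10 min at room temperature. DMSO served as vehicle control.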

Assay [3] has the same target. Kind of assay: Acetylcholinesterase (AChE) small molecule antagonists: enzyme-based qHTS assay with human liver microsomes (AID 1347399). Further: nearly all actives have a fitted effect of over 60% in size. The note with it: Potency: qHTS inhibition; outcome: qHTS inhibition. Summed up:
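Recombinant human AChE (50 mU/mL in the enzyme mix) and human liver microsomes (0.25 mg/mL final) were preincubated with compound and NADPH (0.25 mg/mL final) for 30 min at 37 C. Acetylthiocholine/DTNB was then added; thiocholine was read colorimetrically after 10 min at room temperature.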

Assay [4] has the same target. Kind of assay: Acetylcholinesterase (AChE) small molecule antagonists: fluorescence cell-based qHTS assay (AID 1347398). Further: nearly all actives have a fitted effect of over 50% in size. Further: potency means the concentration at half of the fitted maximal effect. The note with it: Potency: AChE activity; outcome: AChE activity. The method, boiled down:
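SH-SY5Y cells (2000/well), attached overnight, incubated with compound 30 min at 37 C. Acetylthiocholine plus Thiolite Green then added for 40 min at room temperature. Thiocholine fluorescence (Ex/Em 490/520 nm) reports cellular AChE activity.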
Background: Quantitative high-throughput screening tests each substance at several concentrations.

Structures are written as SMILES. Where “and” joins values, the source holds several entries; their conditions need not be identical. Equal entries are not always repeated. Results filed as inconclusive are left out. More than one record can exist for a structure, and the calls need not agree. Calls of active or inactive are those of the source. The call rests on the fitted dose curve. Positions of bridges follow the written chain, without caps; N, C: chain ends. Non-standard residues stand in square brackets, D forms with d. Residues, ends and D or L forms follow the SMILES beside them. hArg = N=C(N)NCCCC[C@H](N)C(=O)O; Mpa = O=C(O)CCS
On the % scale 0 is the no-effect control and ±100 the full control effect.

Acetylcholinesterase (Homo sapiens), sequence (P22303 whole entry, looked up): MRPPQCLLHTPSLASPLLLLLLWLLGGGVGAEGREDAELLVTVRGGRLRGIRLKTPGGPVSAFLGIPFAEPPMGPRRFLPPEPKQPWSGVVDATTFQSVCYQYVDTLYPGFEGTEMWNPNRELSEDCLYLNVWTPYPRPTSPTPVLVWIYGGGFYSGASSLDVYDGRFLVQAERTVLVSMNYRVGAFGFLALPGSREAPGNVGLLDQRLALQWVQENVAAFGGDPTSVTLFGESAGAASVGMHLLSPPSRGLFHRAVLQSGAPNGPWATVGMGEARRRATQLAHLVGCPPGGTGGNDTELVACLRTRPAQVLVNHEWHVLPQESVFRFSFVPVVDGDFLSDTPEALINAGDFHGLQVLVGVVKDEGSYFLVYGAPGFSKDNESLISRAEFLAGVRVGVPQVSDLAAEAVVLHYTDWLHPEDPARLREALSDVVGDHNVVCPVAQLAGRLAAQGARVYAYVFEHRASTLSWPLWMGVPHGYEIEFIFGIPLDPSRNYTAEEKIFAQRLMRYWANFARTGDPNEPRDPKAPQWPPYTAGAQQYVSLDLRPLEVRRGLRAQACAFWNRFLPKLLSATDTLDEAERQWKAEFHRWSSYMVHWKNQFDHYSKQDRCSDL

On to `CC(C)[N+](C)(CCOC(=O)C1c2ccccc2Oc2ccccc21)C(C)C`, for which the Potency entry in assay [1], in assay [2] and in assay [3] was “inactive” each time.

For the molecule `CCCCCCCCCCCCc1ccc(O)cc1`, the Potency result in assay [1] and in assay [3] was “inactive” throughout. For the same molecule, the Potency in assay [2] was 63.3 µM (active).

On to `O=S1(=O)CC=CC1`, for which the Potency entry in assay [1], in assay [2] and in assay [3] was “inactive” in each case.

Regarding `CCCCC(CC)COC(=O)CCCCCCCCC(=O)OCC(CC)CCCC` (stereo not given), the Potency result in assay [1], in assay [2] and in assay [3] was “inactive” throughout.

Take `Cc1cccc(Nc2cc(Cl)nc(SCC(=O)O)n2)c1C`: the Potency result in assay [1], in assay [2] and in assay [3] was “inactive” throughout.

In the case of `C[n+]1ccn(CCO)c1`, the Potency result in assay [1], in assay [2] and in assay [3] was “inactive” throughout.

Turning to `CCn1cc(C(=O)O)c(=O)c2cnc(N3CCCC3)nc21`, the activity, negative = inhibition in assay [1] was 2.45% [at 10.5 µM] (inactive). The activity change, negative = inhibition in assay [2] is 0.534% [at 10.5 µM] (inactive); in assay [3], -1.77% [at 10.5 µM] (inactive).

For the molecule `C=CC(=O)OCC(CO)(COCC(COC(=O)C=C)(COC(=O)C=C)COC(=O)C=C)COC(=O)C=C`, the Potency entry in assay [1], in assay [2] and in assay [3] was “inactive” each time.

In the case of `C=C[Si](OC)(OC)OC`, the Potency entry in assay [1], in assay [2] and in assay [3] was “inactive” each time.

On to `O=C(Oc1ccccc1)c1ccccc1`, for which the Potency result in assay [1], in assay [2] and in assay [3] was “inactive” in each case.

As to `CC(=O)c1ccc(OCC(=O)N2CCCCC2)cc1`, the Potency entry in assay [1], in assay [2] and in assay [3] was “inactive” throughout.

On to `OC[C@H]1O[C@@H]2O[C@H]3[C@H](O)[C@@H](O)[C@@H](O[C@H]4[C@H](O)[C@@H](O)[C@@H](O[C@H]5[C@H](O)[C@@H](O)[C@@H](O[C@H]6[C@H](O)[C@@H](O)[C@@H](O[C@H]7[C@H](O)[C@@H](O)[C@@H](O[C@H]1[C@H](O)[C@H]2O)O[C@@H]7CO)O[C@@H]6CO)O[C@@H]5CO)O[C@@H]4CO)O[C@@H]3CO`, for which the Potency result in assay [1], in assay [2] and in assay [3] was “inactive” each time.

In the case of `CC(=O)NNC(C)=O`, the Potency entry in assay [1], in assay [2] and in assay [3] was “inactive” in each case.

Take `O=C1OC(c2ccc(O)cc2)(c2ccc(O)cc2)c2ccccc21`: the Potency in assay [1] was 35.6 µM (active) and 24.5 µM (active). Also, the Potency result in assay [2] and in assay [3] was “inactive” in each case.

On to `CC[N+](CC)(CC(=O)Nc1c(C)cccc1C)Cc1ccccc1`, for which the Potency result in assay [1], in assay [2] and in assay [3] was “inactive” in each case.

With `CC(C)C(=O)c1ccccc1`, the Potency result in assay [1], in assay [2] and in assay [3] was “inactive” in each case.

For `C=COCC(C)C`, the Potency result in assay [1], in assay [2] and in assay [3] was “inactive” throughout.

In the case of `O=C(/C=C/c1ccc(O)c(O)c1)O[C@@H](C(=O)O)[C@@H](OC(=O)/C=C/c1ccc(O)c(O)c1)C(=O)O`, the Potency entry in assay [1], in assay [2] and in assay [3] was “inactive” each time.

As to `CC(C)(C)c1ccc(O)c(C(C)(C)C)c1`, the Potency result in assay [1], in assay [2] and in assay [3] was “inactive” in each case.

Turning to `N[C@H]1C(O)O[C@H](CO)[C@H](O)[C@@H]1O` (stereo not given in full), the Potency entry in assay [1], in assay [2] and in assay [3] was “inactive” throughout.

Turning to `CCCOC(=O)C(C)O` (stereo not given), the Potency entry in assay [1], in assay [2] and in assay [3] was “inactive” in each case.

In the case of `CN=C(NC#N)Nc1ccc(C2=NNC(=O)CC2C)cc1` (stereo not given), the Potency result in assay [1], in assay [2] and in assay [3] was “inactive” each time.

As for `CC(C)=CCC[C@](C)(O)[C@@H]1CC=C(C)CC1`, the Potency entry in assay [1], in assay [2] and in assay [3] was “inactive” throughout.

On to `O=c1[nH]c(=O)c2ccccc2o1`, for which the Potency result in assay [1], in assay [2] and in assay [3] was “inactive” each time.

`CC1=CCC2CC1C2(C)C` (stereo not given): the Potency result in assay [1], in assay [2] and in assay [3] was “inactive” throughout.

Consider `CC(N)C12CC3CC(CC(C3)C1)C2` (stereo not given), for which the Potency result in assay [1], in assay [2] and in assay [3] was “inactive” each time.

For `CCCC/C=C/CCCCO`, the Potency result in assay [1], in assay [2] and in assay [3] was “inactive” in each case.

Turning to `O=C(O)CCNC(=O)c1ccc(N=Nc2ccc(O)c(C(=O)O)c2)cc1`, the Potency entry in assay [1], in assay [2] and in assay [3] was “inactive” each time.

As for `CCCCCCN`, the Potency entry in assay [1], in assay [2] and in assay [3] was “inactive” in each case.

`CC(=O)c1ccccn1`: the Potency entry in assay [1], in assay [2] and in assay [3] was “inactive” each time.

With `COc1ccc(Nc2ccc(OC)cc2)cc1`, the Potency result in assay [1], in assay [2] and in assay [3] was “inactive” each time.

On to `O=c1cccc[nH]1`, for which the Potency entry in assay [1], in assay [2] and in assay [3] was “inactive” each time.

For the molecule `CCNC(=O)/C=C/c1cccc(Br)c1`, the Potency entry in assay [1], in assay [2] and in assay [3] was “inactive” throughout.

Turning to `C[C@H](N)[C@H](O)c1cccc(O)c1`, the Potency result in assay [1], in assay [2] and in assay [3] was “inactive” in each case.

On to `COC(=O)c1ccccc1OC`, for which the Potency result in assay [1], in assay [2] and in assay [3] was “inactive” throughout.

Regarding `CC(C)(C)c1ccc(O)c(O)c1`, the Potency entry in assay [1], in assay [2] and in assay [3] was “inactive” in each case.

With `O=C1NCCN1CCO`, the Potency result in assay [1], in assay [2] and in assay [3] was “inactive” in each case.

In the case of `Cc1oc(=O)oc1CN1CCN(c2cc3c(cc2F)c(=O)c(C(=O)O)c2n3C(C)S2)CC1` (stereo not given), the Potency entry in assay [1], in assay [2] and in assay [3] was “inactive” each time.

Take `Oc1c(I)cc(Cl)c2cccnc12`: the Potency result in assay [1], in assay [2] and in assay [3] was “inactive” throughout.

For `CCCCCNCCCCC`, the Potency result in assay [1], in assay [4] and in assay [3] was “inactive” each time.

Regarding `Cc1cc(NS(=O)(=O)c2ccc(N)cc2)nc(C)n1`, the Potency entry in assay [1], in assay [4] and in assay [3] was “inactive” each time.

Take `Nc1ncn([C@@H]2O[C@H](CO)[C@@H](O)[C@H]2O)c(=O)n1`: the Potency entry in assay [1], in assay [4] and in assay [3] was “inactive” throughout.

Regarding `O=[N+]([O-])c1ccccc1CCO`, the Potency result in assay [1], in assay [4] and in assay [3] was “inactive” throughout.

On to `CSc1ccc(O)cc1C`, for which the Potency entry in assay [1], in assay [4] and in assay [3] was “inactive” in each case.

As to `Cc1c(C(=O)O)c(O)cc2c1C(=O)c1c(O)c([C@@H]3O[C@H](CO)[C@@H](O)[C@H](O)[C@H]3O)c(O)c(O)c1C2=O`, the Potency entry in assay [1], in assay [4] and in assay [3] was “inactive” throughout.

On to `CC(=O)CCC(=O)O`, for which the Potency result in assay [1], in assay [4] and in assay [3] was “inactive” throughout.

As to `CCOC(=O)OC(C)OC1=C(C(=O)Nc2ccccn2)N(C)S(=O)(=O)c2ccccc21` (stereo not given), the Potency result in assay [1], in assay [4] and in assay [3] was “inactive” each time.

`NC(=O)[C@@H]1CSSCCC(=O)N[C@@H](CCCCN=C(N)N)C(=O)NCC(=O)N[C@@H](CC(=O)O)C(=O)N[C@@H](Cc2c[nH]c3ccccc23)C(=O)N2CCC[C@H]2C(=O)N1` ([Mpa][hArg]GDWPC-NH2; disulfide 1-7): the Potency result in assay [1], in assay [4] and in assay [3] was “inactive” in each case.

As to `C[C@]12CCC(=O)C=C1CC[C@@H]1[C@@H]2[C@@H](O)C[C@@]2(C)[C@H]1CC[C@]2(O)C(=O)CO`, the Potency entry in assay [1], in assay [4] and in assay [3] was “inactive” in each case.

Regarding `CC1=CC[C@H]2C[C@@H]1C2(C)C`, the Potency entry in assay [1] and in assay [3] was “inactive” throughout. Besides, in assay [4], the Potency was 32 µM (active) and inactive.

Turning to `O=C1O[C@H]([C@H](O)CO)C(O)=C1O`, the Potency entry in assay [1], in assay [4] and in assay [3] was “inactive” each time.

`COc1cc(Cc2cnc(N)nc2N)cc(OC)c1OC`: the Potency result in assay [1] and in assay [4] was “inactive” each time.

Turning to `Nc1ncnc2c1ncn2[C@@H]1O[C@H](COP(=O)(O)O)[C@@H](O)[C@H]1O`, the Potency entry in assay [1], in assay [4] and in assay [3] was “inactive” each time.

Take `OCCc1ccccn1`: the Potency entry in assay [1], in assay [4] and in assay [3] was “inactive” in each case.

`OCc1cccnc1`: the Potency result in assay [1] and in assay [4] was “inactive” throughout.

For the molecule `CCOC(=O)C1OC1c1ccccc1` (stereo not given), the Potency result in assay [1], in assay [2] and in assay [3] was “inactive” throughout.

In the case of `CC(C)[C@H]1CC[C@@H](C)CC1=O`, the Potency entry in assay [1], in assay [4] and in assay [3] was “inactive” in each case.

As to `Cc1cc(C)c(O)c(C)c1`, the Potency result in assay [1], in assay [4] and in assay [3] was “inactive” in each case.

Turning to `CC(=O)C(C)C`, the Potency result in assay [1], in assay [4] and in assay [3] was “inactive” throughout.
